# Test results as given in article PMC7862700, “An all-to-all approach to the identification of sequence-specific readers for epigenetic DNA modifications on cytosine”.
# Columns and labels:
# Experiment in all cases: DAPPL (digital affinity profiling via proximity ligation, sequencing); 10 mM Tris-HCl pH 7.5, 50 mM NaCl, 1 mM DTT, 4% glycerol, room temperature, 30 min; GST-TFs on glutathione beads, 16-mer random dsDNA library, 0.1% formaldehyde crosslink after washing; high values mean tight binding
# Details in all cases: protein: recombinant; tags: N-terminal GST; dsDNA, one strand shown
# ERF = target: T1, ERF (Homo sapiens, UniProt P50548 1-548)
# T1 sequence: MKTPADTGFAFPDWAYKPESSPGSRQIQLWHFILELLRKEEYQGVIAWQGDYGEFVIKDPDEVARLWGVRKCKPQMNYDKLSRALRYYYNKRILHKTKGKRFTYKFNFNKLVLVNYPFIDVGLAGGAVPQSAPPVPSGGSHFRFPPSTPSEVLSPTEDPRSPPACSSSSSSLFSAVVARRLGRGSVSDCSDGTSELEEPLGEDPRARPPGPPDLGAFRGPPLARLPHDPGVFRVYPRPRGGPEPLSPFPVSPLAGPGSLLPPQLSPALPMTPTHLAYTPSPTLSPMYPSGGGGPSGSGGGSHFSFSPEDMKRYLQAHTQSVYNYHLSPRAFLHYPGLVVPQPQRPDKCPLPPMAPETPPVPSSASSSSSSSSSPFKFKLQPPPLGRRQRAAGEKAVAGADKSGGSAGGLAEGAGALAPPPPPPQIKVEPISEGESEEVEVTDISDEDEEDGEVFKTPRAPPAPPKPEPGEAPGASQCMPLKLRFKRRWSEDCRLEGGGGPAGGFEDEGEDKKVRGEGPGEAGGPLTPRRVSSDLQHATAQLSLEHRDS
# In short: (§1)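 After expression in yeast as GST fusions, human transcription factors were bound to glutathione beads, DNA-barcoded and mixed with a tag-only sample. The pools were incubated with 200 nmole of a 16-mer random double-stranded DNA library in Tris/NaCl/DTT/glycerol buffer (30 min, room temperature), washed and crosslinked with 0.1% formaldehyde. Proximity ligation with BsaI/T4 ligase ran for 1 h at 37 °C, before PCR amplification and sequencing on an Illumina NextSeq500. Binding signal is a hexamer's read frequency for a factor divided by its frequency for the tag-only sample.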
# ETV3L = target: T2, ETV3L (Homo sapiens, UniProt Q6ZN32 1-361)
# T2 sequence: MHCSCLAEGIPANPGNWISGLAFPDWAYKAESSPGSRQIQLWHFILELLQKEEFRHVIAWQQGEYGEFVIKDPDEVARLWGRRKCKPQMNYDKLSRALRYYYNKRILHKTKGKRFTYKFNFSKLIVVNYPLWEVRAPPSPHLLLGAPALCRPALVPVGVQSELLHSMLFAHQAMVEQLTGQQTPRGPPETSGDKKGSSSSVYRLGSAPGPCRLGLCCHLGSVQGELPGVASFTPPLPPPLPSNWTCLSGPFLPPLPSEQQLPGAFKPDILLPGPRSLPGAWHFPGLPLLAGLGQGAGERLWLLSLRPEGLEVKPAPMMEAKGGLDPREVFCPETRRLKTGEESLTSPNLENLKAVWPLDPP
# In short: as §1
# ETS2 = target: T3, ETS2 (Homo sapiens, UniProt P15036 1-469)
# T3 sequence: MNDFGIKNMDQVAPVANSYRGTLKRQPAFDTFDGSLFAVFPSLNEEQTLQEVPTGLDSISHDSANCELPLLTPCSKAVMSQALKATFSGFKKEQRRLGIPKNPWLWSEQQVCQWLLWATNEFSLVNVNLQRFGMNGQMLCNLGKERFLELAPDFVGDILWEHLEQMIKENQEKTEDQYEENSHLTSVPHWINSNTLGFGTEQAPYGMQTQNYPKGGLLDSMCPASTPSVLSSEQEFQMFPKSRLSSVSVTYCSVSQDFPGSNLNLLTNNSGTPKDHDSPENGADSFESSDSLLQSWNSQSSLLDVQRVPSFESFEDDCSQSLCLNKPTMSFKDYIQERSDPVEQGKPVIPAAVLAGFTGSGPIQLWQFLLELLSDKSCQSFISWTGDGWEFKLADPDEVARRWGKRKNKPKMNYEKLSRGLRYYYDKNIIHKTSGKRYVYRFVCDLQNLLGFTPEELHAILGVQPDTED
# In short: as §1
# SPDEF = target: T4, SPDEF (Homo sapiens, UniProt O95238 1-335)
# T4 sequence: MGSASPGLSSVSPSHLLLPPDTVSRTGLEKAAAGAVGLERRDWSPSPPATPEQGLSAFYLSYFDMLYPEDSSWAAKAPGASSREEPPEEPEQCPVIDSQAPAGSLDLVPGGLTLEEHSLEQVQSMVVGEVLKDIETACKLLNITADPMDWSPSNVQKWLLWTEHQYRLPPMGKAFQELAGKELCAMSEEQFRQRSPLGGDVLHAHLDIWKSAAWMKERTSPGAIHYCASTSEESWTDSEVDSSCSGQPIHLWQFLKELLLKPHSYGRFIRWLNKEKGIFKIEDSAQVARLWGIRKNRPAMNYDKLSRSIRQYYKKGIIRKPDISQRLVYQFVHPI
# In short: as §1
# ELF5 = target: T5, ELF5 (Homo sapiens, UniProt Q9UKW6-2 1-255)
# T5 sequence: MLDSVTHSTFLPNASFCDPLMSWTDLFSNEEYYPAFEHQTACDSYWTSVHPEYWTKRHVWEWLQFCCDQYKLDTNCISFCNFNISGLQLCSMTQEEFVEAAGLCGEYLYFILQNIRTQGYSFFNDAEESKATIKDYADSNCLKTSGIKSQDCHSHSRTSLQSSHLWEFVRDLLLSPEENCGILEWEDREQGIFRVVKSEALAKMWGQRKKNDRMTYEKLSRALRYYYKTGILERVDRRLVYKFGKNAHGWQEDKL
# In short: as §1
# ETV3 = target: T6, ETV3 (Homo sapiens, UniProt P41162-2 1-143)
# T6 sequence: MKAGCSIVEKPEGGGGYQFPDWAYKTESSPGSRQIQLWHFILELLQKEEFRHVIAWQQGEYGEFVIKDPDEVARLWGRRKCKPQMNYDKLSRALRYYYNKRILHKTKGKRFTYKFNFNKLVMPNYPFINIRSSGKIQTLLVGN
# In short: as §1
# ETV6 = ETV6 (Homo sapiens, UniProt P41212 1-452)
# In short: as §1
# ETV7 = target: T7, ETV7 (Homo sapiens, UniProt Q9Y603 1-341)
# T7 sequence: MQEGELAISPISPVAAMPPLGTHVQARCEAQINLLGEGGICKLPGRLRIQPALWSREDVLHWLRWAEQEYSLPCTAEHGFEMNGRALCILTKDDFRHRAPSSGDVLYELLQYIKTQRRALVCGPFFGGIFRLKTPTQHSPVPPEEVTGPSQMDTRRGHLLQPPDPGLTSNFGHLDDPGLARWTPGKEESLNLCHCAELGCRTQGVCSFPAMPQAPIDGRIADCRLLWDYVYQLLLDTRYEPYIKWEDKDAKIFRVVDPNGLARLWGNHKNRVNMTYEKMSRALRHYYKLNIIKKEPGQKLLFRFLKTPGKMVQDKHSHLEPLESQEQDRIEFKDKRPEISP
# In short: as §1
# Chain of ETV6 (P41212 whole entry): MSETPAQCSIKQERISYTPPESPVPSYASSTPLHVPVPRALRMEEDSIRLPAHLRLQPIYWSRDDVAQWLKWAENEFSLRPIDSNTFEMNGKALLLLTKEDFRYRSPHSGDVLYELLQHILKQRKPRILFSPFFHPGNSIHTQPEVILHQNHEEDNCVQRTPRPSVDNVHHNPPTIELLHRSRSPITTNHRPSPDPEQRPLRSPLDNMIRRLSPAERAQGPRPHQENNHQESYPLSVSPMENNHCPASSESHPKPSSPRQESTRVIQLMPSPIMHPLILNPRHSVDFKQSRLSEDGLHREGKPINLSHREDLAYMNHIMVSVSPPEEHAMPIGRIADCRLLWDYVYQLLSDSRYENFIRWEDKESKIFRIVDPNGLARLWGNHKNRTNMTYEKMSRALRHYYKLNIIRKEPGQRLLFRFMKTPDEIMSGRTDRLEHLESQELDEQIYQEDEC
Sequence,binding signal (ERF),binding signal (ETV3L),binding signal (ETS2),binding signal (SPDEF),binding signal (ELF5),binding signal (ETV3),binding signal (ETV6),binding signal (ETV7)
ATCGTC,"1.13 fold enrichment (6-mer frequency, TF over GST control)","1.09 fold enrichment (6-mer frequency, TF over GST control)","1.05 fold enrichment (6-mer frequency, TF over GST control)","1.05 fold enrichment (6-mer frequency, TF over GST control)","1.07 fold enrichment (6-mer frequency, TF over GST control)","1.06 fold enrichment (6-mer frequency, TF over GST control)","1.06 fold enrichment (6-mer frequency, TF over GST control)",–
GATACT,"1.22 fold enrichment (6-mer frequency, TF over GST control)","1.22 fold enrichment (6-mer frequency, TF over GST control)","1.09 fold enrichment (6-mer frequency, TF over GST control)","1.17 fold enrichment (6-mer frequency, TF over GST control)","1.06 fold enrichment (6-mer frequency, TF over GST control)","1.06 fold enrichment (6-mer frequency, TF over GST control)","1.07 fold enrichment (6-mer frequency, TF over GST control)",–
ATGCTG,"1.16 fold enrichment (6-mer frequency, TF over GST control)","1.13 fold enrichment (6-mer frequency, TF over GST control)","1.18 fold enrichment (6-mer frequency, TF over GST control)","1.11 fold enrichment (6-mer frequency, TF over GST control)","1 fold enrichment (6-mer frequency, TF over GST control)","1.09 fold enrichment (6-mer frequency, TF over GST control)","1.08 fold enrichment (6-mer frequency, TF over GST control)",–
CCGTAA,"1.08 fold enrichment (6-mer frequency, TF over GST control)","1.12 fold enrichment (6-mer frequency, TF over GST control)","1.16 fold enrichment (6-mer frequency, TF over GST control)","1.2 fold enrichment (6-mer frequency, TF over GST control)","1.22 fold enrichment (6-mer frequency, TF over GST control)","1.12 fold enrichment (6-mer frequency, TF over GST control)","1.08 fold enrichment (6-mer frequency, TF over GST control)",–
GCACGC,"1.09 fold enrichment (6-mer frequency, TF over GST control)","1.07 fold enrichment (6-mer frequency, TF over GST control)","1 fold enrichment (6-mer frequency, TF over GST control)","1.04 fold enrichment (6-mer frequency, TF over GST control)",–,"1.14 fold enrichment (6-mer frequency, TF over GST control)","1.07 fold enrichment (6-mer frequency, TF over GST control)","1.07 fold enrichment (6-mer frequency, TF over GST control)"
GTTATC,"1.06 fold enrichment (6-mer frequency, TF over GST control)","1.07 fold enrichment (6-mer frequency, TF over GST control)","1.14 fold enrichment (6-mer frequency, TF over GST control)","1.11 fold enrichment (6-mer frequency, TF over GST control)","1.14 fold enrichment (6-mer frequency, TF over GST control)","1.07 fold enrichment (6-mer frequency, TF over GST control)","1.1 fold enrichment (6-mer frequency, TF over GST control)",–
TAATCG,"1.06 fold enrichment (6-mer frequency, TF over GST control)","1.09 fold enrichment (6-mer frequency, TF over GST control)","1.08 fold enrichment (6-mer frequency, TF over GST control)","1.05 fold enrichment (6-mer frequency, TF over GST control)","1.05 fold enrichment (6-mer frequency, TF over GST control)",–,"1.05 fold enrichment (6-mer frequency, TF over GST control)",–
CCCATG,"1.14 fold enrichment (6-mer frequency, TF over GST control)","1.11 fold enrichment (6-mer frequency, TF over GST control)","1.02 fold enrichment (6-mer frequency, TF over GST control)","1.1 fold enrichment (6-mer frequency, TF over GST control)",–,"1.14 fold enrichment (6-mer frequency, TF over GST control)","1.12 fold enrichment (6-mer frequency, TF over GST control)",–
CGCTAG,"1.08 fold enrichment (6-mer frequency, TF over GST control)","1.06 fold enrichment (6-mer frequency, TF over GST control)","1.03 fold enrichment (6-mer frequency, TF over GST control)","1.08 fold enrichment (6-mer frequency, TF over GST control)","1.05 fold enrichment (6-mer frequency, TF over GST control)",–,"1.04 fold enrichment (6-mer frequency, TF over GST control)",–
TCGCCG,"1.38 fold enrichment (6-mer frequency, TF over GST control)","1.25 fold enrichment (6-mer frequency, TF over GST control)","1.26 fold enrichment (6-mer frequency, TF over GST control)","1.01 fold enrichment (6-mer frequency, TF over GST control)","1.15 fold enrichment (6-mer frequency, TF over GST control)","1.2 fold enrichment (6-mer frequency, TF over GST control)","1.13 fold enrichment (6-mer frequency, TF over GST control)",–
CCAAAC,"1.08 fold enrichment (6-mer frequency, TF over GST control)","1.12 fold enrichment (6-mer frequency, TF over GST control)","1.1 fold enrichment (6-mer frequency, TF over GST control)","1.11 fold enrichment (6-mer frequency, TF over GST control)","1.09 fold enrichment (6-mer frequency, TF over GST control)","1.11 fold enrichment (6-mer frequency, TF over GST control)","1.07 fold enrichment (6-mer frequency, TF over GST control)",–
